Measured values taken from PubChem BioAssay.

Each molecule was assayed on wheat germ agglutinin (Triticum aestivum), Alexa647-labelled (assay: Alexa647-WGA lectin binding to printed small molecules – biochemical, small-molecule microarray, 635/667 nm fluorescence, artefact control for SMM control-protein annotation, profiling panel (AID 1140;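 also: score merges 667 nm feature emission with signal to noise over triplicate slides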)). Conditions: WGA-A647 binding, 635 nm fluorescence, higher = more signal.

SMILES	composite z-score
O=C1O[C@H](c2ccccc2)[C@H](c2ccccc2)N2[C@H]1[C@@H](C(=O)Nc1nc3ccccc3s1)[C@]1(C(=O)Nc3ccc(C#CCCO)cc31)[C@H]2c1ccc(OCCO)cc1	1.04
C=CCOC(=O)[C@H]1[C@@H]2C(=O)O[C@@H](c3ccccc3)[C@@H](c3ccccc3)N2[C@@H](c2ccc(OCCOC(=O)[C@@H]3C[C@@H]4C(=O)N[C@@H](CCCC[N+](C)(C)C)C(=O)N4[C@@H]3c3ccc(O)cc3)cc2)[C@]12C(=O)Nc1ccccc12	0.494
COCCCN1C(=O)[C@@]2(Cc3ccccc31)c1ccccc1C(=O)N(Cc1ccccc1C(F)(F)F)[C@H]2c1ccc(CO)cc1	0.101
COc1cc2c(cc1OC)CN(C(=O)[C@@H]1[C@H]3C(=O)O[C@H](c4ccccc4)[C@H](c4ccccc4)N3[C@H](c3ccc(O)cc3)[C@@]13C(=O)Nc1ccc(C#CC4(O)CCCCCC4)cc13)CC2	0.137
COCCOC(=O)N1C(=O)[C@@]2(c3ccccc31)[C@H](c1ccccc1OCCO)N1[C@H](c3ccccc3)[C@H](c3ccccc3)OC(=O)[C@H]1[C@@H]2C(=O)Nc1nc2ccccc2s1	1.18
C=C[C@H](COC(C)=O)N(C(=O)OC(C)(C)C)S(=O)(=O)c1ccc(Br)cc1	0.233
COc1cc(CO)cc(I)c1O[C@H]1C=C(C(=O)NCCO)C[C@@H](N(CCN2CCOCC2)C(=O)C2CCOC2)[C@@H]1O (some centres undefined)	-0.201
COC(=O)[C@@]1(Cc2ccc(F)cc2)[C@H]2c3cc(C(=O)N4CCCC4)n(Cc4ccc(C)o4)c3C[C@H]2CN1C(=O)c1ccccc1	0.794
C=CCN1C(=O)[C@]2(O[C@H](CCO)[C@@H]([Si](C)(C)c3ccc(OC)cc3)[C@@H]2C)c2cc(N3C(=O)c4cccc5cccc3c45)ccc21	0.393
C=CCN1C(=O)[C@]2(O[C@H](CCO)[C@@H]([Si](C)(C)c3ccc(OC)cc3)[C@@H]2C)c2cc(N3CCCCC3=O)ccc21	0.679
CN1C(=O)C2C=CC(C(O)c3ccc(-c4ccccc4)s3)N(N(c3ccccc3)c3ccccc3)C2C1=O (centres undefined)	1.08
COc1cc(OC)c(C(O)C2C=CC3C(=O)NC(=O)C3N2Nc2ccc(Cl)cc2Cl)cc1Br (centres undefined)	1.07
CCOC(=O)C[C@H]1[C@H](OC(=O)c2cc3ccccc3oc2=O)[C@@H](NC(=O)Cc2ccc(OC)cc2)c2cc(OCCCO)ccc2N1C(=O)c1ccccc1	0.318
COc1ccc(C(O)C2C=CC3C(=O)N(c4ccccc4)C(=O)C3N2Nc2ccccc2F)cc1OCc1ccccc1 (centres undefined)	1.18
CN1C(=O)C2C=CC(C(O)Cc3ccccc3)N(Nc3ccccc3)C2C1=O (centres undefined)	1.12
O=C1O[C@H](c2ccccc2)[C@H](c2ccccc2)N2[C@H]1[C@@H](C(=O)Nc1nc3ccccc3s1)[C@]1(C(=O)Nc3ccc(C#CC4(O)CCCCCC4)cc31)[C@H]2c1ccc(OCCO)cc1	0.921
C[N+](C)(C)CCCC[C@@H]1NC(=O)[C@@H]2C[C@H](C(=O)NCCCCCN)[C@H](c3cccc(OCCO)c3)N2C1=O	1.07
CCCCCCC#C[Si](O[C@H](c1ccccc1)c1cn([C@H](CO)Cc2ccccc2)nn1)(C(C)C)C(C)C	0.207
COC(=O)[C@@]1(Cc2ccc(F)cc2)[C@@H]2[C@@H](CC(=O)[C@H]2CC(=O)C(=O)N(C)C)CN1C(=O)c1ccccc1	1.22
C#CCN(CC=C(C)C)[C@H](CO)c1ccccc1	-0.196
CCc1oc(CC[C@@H](CO)NC(=O)NCCn2cc(C3(O)CCCCC3)nn2)c(C(=O)OC)c1C(=O)OC	0.074
C#CCN(Cc1ccccc1Br)C(/C=C/c1ccccc1)CO (centres undefined)	-0.618
C#CCNC(=O)[C@H](Cc1ccccc1)NC(=O)CCC(=O)O	-1.19
C[C@@]1([C@@H](NC(=O)c2ccccc2)c2ccc(-c3ccccc3)cc2)C[C@H]1C1CCCCC1	0.519
CC(C)C(=C=CC[C@@H](O)c1ccccc1OCCO)CCO	0.201
O=C(c1ccccc1)N1Cc2ccccc2[C@@H]2OC(c3ccc(OCCCO)cc3)=N[C@]2(Cc2ccccc2)C1=O	0.765
CC(C)C(CO)N1C(=O)[C@@H]2[C@H]3C(=O)OCC=C[C@H]3OC23C=CCN(C(C)C)C(=O)[C@@H]13 (some centres undefined)	-0.131
CN(C)C(=O)[C@@]1(Cc2ccccc2)N=C(c2ccc(OCCCO)cc2)O[C@H]1c1ccccc1N=[N+]=[N-]	0.382
C=C/C=C/[C@H]1C(=C)CN([C@@H](Cc2ccccc2)C(=O)OC)[C@@H]1[C@H](O)Cc1ccccc1	0.0321
